Data from the supplement of paper PMC3545927.
The other results are listed elsewhere or left out. The true hit rate is not given.

B1: HC2006 (peptide)
chain: CAVMCCSMSYAGNASASA
B2: HC120 (peptide)
chain: CAVVCCPMSYAGNASASA
B3: FS-1939 (peptide)
chain: CARVKRQKISAGNASASA
B4: FS-2804 (peptide)
chain: CARSFRRIAGAGNASASA
B5: FS-2099 (peptide)
chain: CARVKRFIQEAGNASASA
B6: FS-2531 (peptide)
chain: CARVKRPIENAGNASASA
B7: FS-2242 (peptide)
chain: CARVKRTHVPAGNASASA
B8: FS-2533 (peptide)
chain: CARVKRRIENAGNASASA
B9: HC2506 (peptide)
chain: CASTMCSAHLAGNASASA
B10: HC1817 (peptide)
chain: CADSMEECSQAGNASASA
B11: HC2449 (peptide)
chain: CAEYEVPCHRAGNASASA
B12: FS-947 (peptide)
chain: CANSSRSKKPAGNASASA
B13: FS-1872 (peptide)
chain: CARVKRNILAAGNASASA
B14: FS-1840 (peptide)
chain: CARSIRDILAAGNASASA
B15: FS-335 (peptide)
chain: CAHWSMSKRDAGNASASA
B16: FS-407 (peptide)
chain: CACVSRSKRDAGNASASA
B17: FS-406 (peptide)
chain: CACVLRSKRDAGNASASA
B18: HC2561 (peptide)
chain: CASTPCSANLAGNASASA
B19: HC1459 (peptide)
chain: CADVVTKLPLAGNASASA
B20: HC1462 (peptide)
chain: CAPLAVMGSSAGNASASA
B21: FS-1274 (peptide)
chain: CARTSRRKRAAGNASASA
B22: FS-619 (peptide)
chain: CAPKARRKRYAGNASASA
B23: FS-958 (peptide)
chain: CARTSRRKRYAGNASASA
B24: HC1540 (peptide)
chain: CAFTEAMTRYAGNASASA
B25: HC898 (peptide)
chain: CAITLPQDAVAGNASASA
B26: HC675 (peptide)
chain: CAITAYAQQTAGNASASA
B27: HC654 (peptide)
chain: CAGADTAACGAGNASASA
B28: HC206 (peptide)
chain: CACGWAGWLLAGNASASA

Target: furin, P09958
Sequence (P09958 whole entry): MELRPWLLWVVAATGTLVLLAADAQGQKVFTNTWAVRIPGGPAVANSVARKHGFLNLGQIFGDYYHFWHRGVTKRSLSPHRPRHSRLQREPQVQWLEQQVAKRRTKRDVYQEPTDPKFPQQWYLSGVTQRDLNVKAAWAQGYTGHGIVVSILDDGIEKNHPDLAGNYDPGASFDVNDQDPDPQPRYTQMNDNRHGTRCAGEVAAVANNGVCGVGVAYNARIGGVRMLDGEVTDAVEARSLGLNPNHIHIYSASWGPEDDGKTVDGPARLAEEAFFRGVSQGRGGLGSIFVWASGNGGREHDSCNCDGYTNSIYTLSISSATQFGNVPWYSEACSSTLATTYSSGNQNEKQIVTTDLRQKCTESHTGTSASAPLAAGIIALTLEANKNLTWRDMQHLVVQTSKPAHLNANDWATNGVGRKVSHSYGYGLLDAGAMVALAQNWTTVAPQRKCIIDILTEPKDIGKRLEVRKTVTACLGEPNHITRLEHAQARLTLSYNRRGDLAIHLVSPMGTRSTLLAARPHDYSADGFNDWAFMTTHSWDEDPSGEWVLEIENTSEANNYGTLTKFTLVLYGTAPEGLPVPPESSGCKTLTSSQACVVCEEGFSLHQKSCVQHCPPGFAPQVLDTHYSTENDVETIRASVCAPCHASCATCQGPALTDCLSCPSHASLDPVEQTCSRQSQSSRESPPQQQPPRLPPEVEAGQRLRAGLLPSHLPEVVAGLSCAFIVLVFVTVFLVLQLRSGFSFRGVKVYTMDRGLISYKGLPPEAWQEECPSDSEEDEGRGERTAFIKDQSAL
Test: furin cleavage Z-score vs untreated control; higher = more cleavage, active = 3.5 or more, inactive = 1 or less, 8 variable residues between constant flanks
Outline: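 Read counts from sequencing released DNA gave abundance for each bead-bound 8-mer peptide–cDNA fusion cut by purified furin over 7.5, 15 or 30 min. The cleavage Z-score compares log counts with furin-free reactions after lowess adjustment and median absolute deviation scaling.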
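Note: purified furin at 1:10 enzyme:substrate in 50 mM HEPES pH 7.5.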

Sequence | furin cleavage Z-score (7.5 min) | furin cleavage Z-score (15 min) | furin cleavage Z-score (30 min)
B1 | 0.223 (inactive) | 0.521 (inactive) | 0.261 (inactive)
B2 | -0.00854 (inactive) | 1.19 | 0.154 (inactive)
B3 | 2.51 | 3.08 | 4.8 (active)
B4 | -0.414 (inactive) | -1.36 (inactive) | -1.34 (inactive)
B5 | 5.75 (active) | 5.53 (active) | 5.92 (active)
B6 | -0.853 (inactive) | 0.717 (inactive) | -0.955 (inactive)
B7 | 4.22 (active) | 8.01 (active) | 3.97 (active)
B8 | 4.86 (active) | 7.07 (active) | 8.34 (active)
B9 | -0.111 (inactive) | 1.36 | 2.15
B10 | 1.19 | 1.94 | 0.888 (inactive)
B11 | -0.191 (inactive) | 0.0222 (inactive) | -0.958 (inactive)
B12 | -0.794 (inactive) | -0.615 (inactive) | -1.7 (inactive)
B13 | 5.27 (active) | 8.45 (active) | 8.24 (active)
B14 | -1.31 (inactive) | 1.74 | 2.38
B15 | -1.15 (inactive) | 0.288 (inactive) | 0.917 (inactive)
B16 | 13 (active) | 10.3 (active) | 7.76 (active)
B17 | 9.82 (active) | 8.74 (active) | 6.13 (active)
B18 | 0.829 (inactive) | 0.852 (inactive) | 0.011 (inactive)
B19 | 0.775 (inactive) | 0.418 (inactive) | 0.0796 (inactive)
B20 | 0.481 (inactive) | 1.18 | -0.14 (inactive)
B21 | 10.3 (active) | 9.52 (active) | 6.92 (active)
B22 | 11.3 (active) | 13.4 (active) | 11.2 (active)
B23 | 11.4 (active) | 13.5 (active) | 9.45 (active)
B24 | 1.26 | -0.149 (inactive) | -0.331 (inactive)
B25 | -0.191 (inactive) | -0.999 (inactive) | -1.58 (inactive)
B26 | -0.902 (inactive) | -0.292 (inactive) | -0.928 (inactive)
B27 | -0.934 (inactive) | -0.244 (inactive) | -0.368 (inactive)
B28 | 0.181 (inactive) | -0.831 (inactive) | -0.0867 (inactive)
